A number with no mark means an inactive call. Results filed as inconclusive are left out. Activity calls are given as the source filed them. Unless noted, calls follow the shape of the dose curve; as a rule, active = well fitted curve in the direction sought with a large enough effect; inconclusive = small, poorly fitted or top-dose-only effect, or another doubt; inactive = no such curve, though single readings can be large; an effect the other way counts as inactive or inconclusive.

Experiment [1] deals with Glucocorticoid receptor (Homo sapiens) (UniProt P04150). As to the kind of experiment: GR-GFP Redistribution (AID 450;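 active = compounds whose dose series gives a full or clear partial fitted curve of increased nuclear translocation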; also: potency is read from the fitted curve at half-maximal effect). Conditions: U2OS GR-GFP nuclear translocation, laser cytometry, 2 h.
Experiment [2] shares this target. As to the kind of experiment: GR-EFC Redistribution (AID 451; calls by dose curve; also: potency is read from the fitted curve at half-maximal effect). Conditions: CHO-K1 GR-EFC translocation, beta-gal luminescence, 2 h. Put shortly:
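Translocation of GR-ED fusion to nuclear EA restores b-gal, read by luminescence after 1 h room-temperature detection. Engineered CHO-K1 biosensor cells, 1,000/well, exposed 2 h at 37 C to titrations up to 46 uM final.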

The target of experiment [3] is Mitogen-activated protein kinase 10 (Mus musculus) (UniProt Q61831). As to the kind of experiment: JNK3 AlphaScreen Assay (AID 530; active = well fitted curve in either direction with a large enough effect, not every such curve was filed as active;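 also: kinase came from lysate of stimulated human HepG2 cells; signal reports phosphorylation of biotinylated GST-cJun 1-79 at Ser73 with 10 µM ATP; series mostly up to about 57 µM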). The procedure, abridged:
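Kinase buffer: 20 mM Tris-HCl pH 7.6, 10 mM MgCl2, 1 mM DTT, 0.1 mM Na3VO4, 0.01% Tween-20; ATP 10 uM. Substrate biotin-GST-cJun(1-79), enzyme from activated HepG2 lysates. Detection by Ser73 phospho-antibody AlphaScreen.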
(Alpha assays give light when donor and acceptor beads are brought close together.)

For experiment [4], the target named is Cytochrome P450 3A4 (Homo sapiens) (UniProt P08684). Description: qHTS Assay for Activators of Cytochrome P450 3A4 (AID 885). Also: nearly all actives have a fitted effect of over 65% in size. Put shortly:
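Using 20nM recombinant human CYP3A4 in potassium phosphate (200mM), substrate Luciferin-PPXE at 25uM, luminescent luciferin detection followed a 60-min RT NADPH reaction; data scaled to 57 uM ketoconazole.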

Experiment [5] addresses Ubiquitin carboxyl-terminal hydrolase 1 (Homo sapiens) (UniProt O94782). As to the kind of experiment: Inhibitors of USP1/UAF1: Pilot qHTS (AID 504865).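 Also: rhodamine fluorescence freed from ubiquitin-rhodamine substrate followed over time; top concentration of the series differs between compounds; nearly all actives have a fitted effect of over 35% in size.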 The procedure, abridged:
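In 50mM HEPES pH 7.8 containing 0.5mM EDTA, 1mM TCEP, 0.1 mg/ml BSA and 0.01% Tween-20, 1nM USP1/UAF1 is exposed to compound for 15 min, then Ub-Rho (150nM final) is added and fluorescence is read over time.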
A general note: In qHTS, concentration-response curves come from the screen itself.

In experiment [6] the target is DNA dC->dU-editing enzyme APOBEC-3G (Homo sapiens) (UniProt Q9HC16). As to the kind of experiment: qHTS for inhibitors of Vif-A3G interactions: Validation (AID 588379). Put shortly: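 Yellow fluorescence (Ex 488, Em 500-530) of Vif-coexpressing HeLa A3G-eYFP cells, scanned by Acumen cytometer, reports blocked A3G degradation. Cells plated at 700/well overnight at 37 deg C before compound addition, then a further overnight compound incubation at 37 deg C.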

The subject of experiment [7] is Zika virus NS2B-NS3 protease. Description: Primary screen GU AMC qHTS for Zika virus inhibitors (AID 1347154). Also: nearly all actives have a fitted effect of over 70% in size. Put shortly: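 Fluorogenic AMC-substrate cleavage by noncovalent NS2B-NS3 protease complex (25 nM, pH 8.0 Tris buffer with Tween 20) followed for 15 minutes at room temperature (~20% conversion). Percent inhibition from ex340/em450 signal change, fitted by 4-parameter Hill equation.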

The target in experiment [8] is Cytochrome P450 1A2 (Homo sapiens) (UniProt P05177). As to the kind of experiment: p450-cyp1a2 (AID 410; calls by dose curve; also: potency is read from the fitted curve at half-maximal effect). Put shortly: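 20nM CYP1A2, 100uM Luciferin-ME (=Km), 100mM KPO4; cpd 10 min RT; +NADPH regen, 60 min RT; stop/detect 20 min; luminescence. Normalized to furafylline 57 uM = full inhibition.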
Experiment [9] addresses 3',5'-cyclic-AMP phosphodiesterase 4B (Homo sapiens) (UniProt Q07343). Description: qHTS Assay for Inhibitors of PDE-IV (AID 607; active = well fitted activation curve with a large enough effect in the main read-out, with a control signal flat, not every such curve was filed as active). Put shortly:
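Live HEK293 cells with a modified cyclic nucleotide-gated (CNG) channel report intracellular cAMP via membrane-potential dye fluorescence (ex 535/em 590 nm). Endogenous PDE-IV was targeted. Compounds were tested at up to 22.9 uM final; RO 20-1724 100 uM served as control.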

Experiment [10] addresses Cytochrome P450 3A4 (Homo sapiens) (UniProt P08684). As to the kind of experiment: qHTS Assay for Inhibitors and Substrates of Cytochrome P450 3A4 (AID 884). Also: potency is read from the fitted curve at half-maximal effect; nearly all actives have a fitted effect of over 50% in size. Put shortly:
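Luminescent readout of luciferin produced by CYP3A4 (20 nM) dealkylation of Luciferin-PPXE, 25 uM (its KM). NADPH-driven reaction ran 60 min at RT after 10 min compound preincubation; data scaled to 57 uM ketoconazole as 100% inhibition.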

Experiment [11] has as its target Cytochrome P450 2C9 (Homo sapiens) (UniProt P11712). Description: qHTS Assay for Inhibitors and Substrates of Cytochrome P450 2C9 (AID 883). Also: potency is read from the fitted curve at half-maximal effect; nearly all actives have a fitted effect of over 60% in size. The procedure, abridged: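 Turnover of Luciferin-H (100uM, KM) by 10nM human CYP2C9 was measured over 60 min at 37C with NADPH regeneration; inhibitors and some substrates reduce luminescence. Data normalized to sulphaphenazole 57uM.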

In experiment [12] the target is Cytochrome P450 2D6 (Homo sapiens) (UniProt P10635). Description: qHTS Assay for Inhibitors and Substrates of Cytochrome P450 2D6 (AID 891).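 Also: luciferin methyl ether substrate demethylated by CYP2D6 with NADPH regeneration; nearly all actives have a fitted effect of over 60% in size.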 The procedure, abridged:
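Luminescent read-out of luciferin formed by 5 nM human CYP2D6 demethylating 30 uM Luciferin-ME EGE (Km level) over 60 min at room temperature after NADPH regeneration addition. Data normalized to full inhibition by 1.43 uM quinidine.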

For experiment [13], the target named is Cytochrome P450 2C19 (Homo sapiens) (UniProt P33261). As to the kind of experiment: qHTS Assay for Inhibitors and Substrates of Cytochrome P450 2C19 (AID 899). Also: nearly all actives have a fitted effect of over 60% in size. Put shortly: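 Reactions contain 5nM enzyme, 10uM Luciferin-H EGE (KM) and 50mM KPO4; compound preincubates 10 min at 37C, NADPH regeneration starts turnover for 60 min. Luminescence after detection reagent gives activity.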

Sequence of 3',5'-cyclic-AMP phosphodiesterase 4B (Homo sapiens) (Q07343 whole entry, looked up): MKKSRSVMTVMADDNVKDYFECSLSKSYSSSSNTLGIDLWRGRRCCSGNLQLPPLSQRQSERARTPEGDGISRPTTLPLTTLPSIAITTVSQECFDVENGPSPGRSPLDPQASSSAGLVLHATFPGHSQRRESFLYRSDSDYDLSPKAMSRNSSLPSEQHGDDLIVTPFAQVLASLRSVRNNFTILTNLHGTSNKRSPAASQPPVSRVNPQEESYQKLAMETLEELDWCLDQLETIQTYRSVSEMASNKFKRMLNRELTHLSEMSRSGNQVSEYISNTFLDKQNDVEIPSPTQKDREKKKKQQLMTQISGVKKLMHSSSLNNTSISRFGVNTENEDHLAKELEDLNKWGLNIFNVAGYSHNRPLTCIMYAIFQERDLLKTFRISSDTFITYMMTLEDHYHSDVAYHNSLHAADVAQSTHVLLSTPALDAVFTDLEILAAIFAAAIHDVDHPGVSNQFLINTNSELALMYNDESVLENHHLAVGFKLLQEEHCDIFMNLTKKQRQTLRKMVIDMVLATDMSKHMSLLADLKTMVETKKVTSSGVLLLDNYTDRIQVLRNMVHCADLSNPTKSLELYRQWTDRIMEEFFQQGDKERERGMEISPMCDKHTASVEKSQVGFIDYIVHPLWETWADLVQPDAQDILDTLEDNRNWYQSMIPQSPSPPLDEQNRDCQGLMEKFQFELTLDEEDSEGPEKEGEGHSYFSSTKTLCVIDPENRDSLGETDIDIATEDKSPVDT
Sequence of Ubiquitin carboxyl-terminal hydrolase 1 (Homo sapiens) (O94782 whole entry, looked up): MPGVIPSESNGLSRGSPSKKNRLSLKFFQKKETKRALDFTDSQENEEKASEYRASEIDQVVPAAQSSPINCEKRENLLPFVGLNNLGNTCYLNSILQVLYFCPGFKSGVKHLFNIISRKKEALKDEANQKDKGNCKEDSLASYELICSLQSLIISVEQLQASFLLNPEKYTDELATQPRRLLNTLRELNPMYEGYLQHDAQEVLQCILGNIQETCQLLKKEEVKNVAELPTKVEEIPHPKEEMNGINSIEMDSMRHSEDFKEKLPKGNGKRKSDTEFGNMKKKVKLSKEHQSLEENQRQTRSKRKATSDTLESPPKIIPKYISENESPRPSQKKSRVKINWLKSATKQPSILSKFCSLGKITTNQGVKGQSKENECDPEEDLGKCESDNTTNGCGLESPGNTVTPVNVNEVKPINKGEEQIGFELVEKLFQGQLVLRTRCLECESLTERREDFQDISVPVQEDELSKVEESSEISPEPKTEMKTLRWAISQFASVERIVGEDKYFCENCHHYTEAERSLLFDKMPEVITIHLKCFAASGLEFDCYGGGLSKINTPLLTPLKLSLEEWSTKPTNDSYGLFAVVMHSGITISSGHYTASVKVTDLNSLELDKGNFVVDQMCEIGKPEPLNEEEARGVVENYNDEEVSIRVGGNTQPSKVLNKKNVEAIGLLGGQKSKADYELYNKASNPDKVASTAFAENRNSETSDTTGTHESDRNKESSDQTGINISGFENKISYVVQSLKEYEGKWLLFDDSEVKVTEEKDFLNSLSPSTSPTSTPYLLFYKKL
Sequence of DNA dC->dU-editing enzyme APOBEC-3G (Homo sapiens) (Q9HC16 whole entry, looked up): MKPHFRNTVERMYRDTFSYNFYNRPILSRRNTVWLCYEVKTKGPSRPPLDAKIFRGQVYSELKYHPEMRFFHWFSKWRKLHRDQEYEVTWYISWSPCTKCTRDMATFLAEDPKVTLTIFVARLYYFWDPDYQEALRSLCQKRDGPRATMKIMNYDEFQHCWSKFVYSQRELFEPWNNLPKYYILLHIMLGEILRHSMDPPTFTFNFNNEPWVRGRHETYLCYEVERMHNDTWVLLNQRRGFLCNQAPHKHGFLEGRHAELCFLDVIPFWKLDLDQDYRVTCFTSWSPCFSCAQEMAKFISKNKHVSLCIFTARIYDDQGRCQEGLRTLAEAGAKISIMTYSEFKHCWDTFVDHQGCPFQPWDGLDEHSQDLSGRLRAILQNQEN
Sequence of Cytochrome P450 1A2 (Homo sapiens) (P05177 whole entry, looked up): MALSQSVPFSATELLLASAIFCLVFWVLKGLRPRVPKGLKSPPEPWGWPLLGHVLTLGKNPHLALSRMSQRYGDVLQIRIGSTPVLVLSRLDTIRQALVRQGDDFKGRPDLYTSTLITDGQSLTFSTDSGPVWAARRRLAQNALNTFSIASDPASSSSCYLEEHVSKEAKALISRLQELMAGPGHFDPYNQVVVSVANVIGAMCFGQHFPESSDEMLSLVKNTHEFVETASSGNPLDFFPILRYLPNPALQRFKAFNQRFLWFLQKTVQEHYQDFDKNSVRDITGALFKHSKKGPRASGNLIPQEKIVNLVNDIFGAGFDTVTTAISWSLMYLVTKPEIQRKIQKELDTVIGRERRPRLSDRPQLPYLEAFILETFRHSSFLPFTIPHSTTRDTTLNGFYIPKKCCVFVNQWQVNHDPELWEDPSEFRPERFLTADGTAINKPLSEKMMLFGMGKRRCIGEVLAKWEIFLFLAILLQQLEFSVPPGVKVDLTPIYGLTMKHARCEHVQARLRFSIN
Sequence of Glucocorticoid receptor (Homo sapiens) (P04150 whole entry, looked up): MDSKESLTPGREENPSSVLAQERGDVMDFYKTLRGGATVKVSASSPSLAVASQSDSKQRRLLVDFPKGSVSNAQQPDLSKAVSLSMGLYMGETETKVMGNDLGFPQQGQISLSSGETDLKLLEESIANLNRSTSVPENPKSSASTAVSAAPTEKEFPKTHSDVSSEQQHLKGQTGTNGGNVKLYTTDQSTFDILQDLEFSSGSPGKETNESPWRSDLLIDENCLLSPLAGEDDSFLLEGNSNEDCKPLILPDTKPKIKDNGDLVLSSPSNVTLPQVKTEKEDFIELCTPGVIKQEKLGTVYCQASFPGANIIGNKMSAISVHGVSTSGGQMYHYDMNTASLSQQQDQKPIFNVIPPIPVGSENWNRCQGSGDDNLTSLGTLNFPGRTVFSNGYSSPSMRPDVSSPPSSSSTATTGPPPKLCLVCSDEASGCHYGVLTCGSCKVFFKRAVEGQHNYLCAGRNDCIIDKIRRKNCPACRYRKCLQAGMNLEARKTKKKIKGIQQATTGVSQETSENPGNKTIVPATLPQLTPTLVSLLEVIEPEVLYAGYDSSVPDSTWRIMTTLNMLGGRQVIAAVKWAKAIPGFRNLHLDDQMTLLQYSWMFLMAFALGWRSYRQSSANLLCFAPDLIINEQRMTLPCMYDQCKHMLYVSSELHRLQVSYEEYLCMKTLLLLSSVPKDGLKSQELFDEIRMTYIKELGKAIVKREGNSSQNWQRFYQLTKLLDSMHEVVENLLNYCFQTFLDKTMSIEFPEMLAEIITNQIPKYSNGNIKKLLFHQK
Sequence of Cytochrome P450 3A4 (Homo sapiens) (P08684 whole entry, looked up): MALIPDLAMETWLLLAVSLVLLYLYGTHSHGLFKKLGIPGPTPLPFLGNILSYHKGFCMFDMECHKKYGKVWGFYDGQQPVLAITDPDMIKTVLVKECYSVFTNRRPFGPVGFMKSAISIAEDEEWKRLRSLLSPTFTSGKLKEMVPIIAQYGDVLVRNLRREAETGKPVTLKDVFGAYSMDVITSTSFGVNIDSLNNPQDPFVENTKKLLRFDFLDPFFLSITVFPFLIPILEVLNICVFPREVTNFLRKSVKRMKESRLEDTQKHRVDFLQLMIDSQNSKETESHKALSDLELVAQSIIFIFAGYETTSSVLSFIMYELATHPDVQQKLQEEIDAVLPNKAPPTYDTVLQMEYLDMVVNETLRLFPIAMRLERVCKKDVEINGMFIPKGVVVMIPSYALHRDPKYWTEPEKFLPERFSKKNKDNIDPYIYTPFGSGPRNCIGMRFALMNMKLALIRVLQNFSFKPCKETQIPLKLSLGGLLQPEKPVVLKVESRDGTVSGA
Sequence of Cytochrome P450 2C9 (Homo sapiens) (P11712 whole entry, looked up): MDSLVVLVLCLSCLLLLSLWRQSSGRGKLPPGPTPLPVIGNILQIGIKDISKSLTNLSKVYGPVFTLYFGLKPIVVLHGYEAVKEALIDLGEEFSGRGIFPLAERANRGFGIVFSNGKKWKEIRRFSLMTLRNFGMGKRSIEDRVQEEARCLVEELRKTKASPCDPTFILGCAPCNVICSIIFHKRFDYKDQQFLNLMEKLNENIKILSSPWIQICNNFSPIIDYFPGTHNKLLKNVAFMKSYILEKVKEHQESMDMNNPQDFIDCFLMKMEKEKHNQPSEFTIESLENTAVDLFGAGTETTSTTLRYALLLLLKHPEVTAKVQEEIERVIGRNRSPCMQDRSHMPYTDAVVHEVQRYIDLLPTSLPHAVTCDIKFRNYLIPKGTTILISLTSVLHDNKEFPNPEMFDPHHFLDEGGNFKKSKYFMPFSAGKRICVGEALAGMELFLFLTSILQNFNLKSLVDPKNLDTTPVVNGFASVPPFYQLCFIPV
Sequence of Cytochrome P450 2D6 (Homo sapiens) (P10635 whole entry, looked up): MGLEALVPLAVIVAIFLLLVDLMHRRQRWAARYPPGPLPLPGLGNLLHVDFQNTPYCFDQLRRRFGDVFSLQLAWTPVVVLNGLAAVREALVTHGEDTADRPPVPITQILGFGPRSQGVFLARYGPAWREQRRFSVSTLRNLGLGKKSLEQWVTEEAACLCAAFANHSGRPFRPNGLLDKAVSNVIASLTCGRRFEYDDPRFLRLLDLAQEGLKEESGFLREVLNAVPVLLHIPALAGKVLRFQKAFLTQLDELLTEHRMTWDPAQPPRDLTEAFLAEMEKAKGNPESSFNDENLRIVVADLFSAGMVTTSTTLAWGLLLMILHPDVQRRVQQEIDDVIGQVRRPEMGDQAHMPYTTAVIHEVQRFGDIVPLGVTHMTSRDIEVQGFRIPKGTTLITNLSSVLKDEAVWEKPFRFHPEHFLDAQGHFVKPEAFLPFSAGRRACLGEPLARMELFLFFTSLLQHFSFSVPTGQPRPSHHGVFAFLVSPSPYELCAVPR

Turning to `O=S(=O)(c1cccc2cnccc12)N1CCNCC1`, the Potency in experiment [1] and in [2] was greater than 46 µM in each case. In addition, the Potency result in [3], in experiment [4], in experiment [5], in [6] and in [7] was “inactive” in each case.

For the compound `N[C@@H](Cn1ccc(=O)n(Cc2ccccc2C(=O)O)c1=O)C(=O)O`, the Potency result in experiment [8], in experiment [3], in experiment [9], in experiment [5], in experiment [6] and in experiment [7] was “inactive” in each case. Besides, the Potency in experiment [1] and in experiment [2] was greater than 46 µM in each case.

For `CC[C@@H](C)[C@H]1O[C@]2(CC[C@@H]1C)C[C@@H]1C[C@H](C/C=C(/C)[C@H](O[C@@H]3C[C@H](OC)[C@H](O[C@@H]4C[C@H](OC)[C@@H](O)[C@H](C)O4)[C@H](C)O3)[C@@H](C)/C=C\C=C3CO[C@@H]4[C@H](O)C(C)=C[C@@H](C(=O)O1)[C@]34O)O2` (tested in a mixture with another compound), the Potency result in experiment [8], in [9], in [6] and in [7] was “inactive” in each case. Further, the Potency in [1] and in experiment [2] was greater than 46 µM in each case.

On to `N=C(C[C@@H](O)COc1ccccc1-c1ccccc1)N1CCCCC1`, for which the Potency in [1] and in experiment [2] was greater than 46 µM throughout. Moreover, the Potency result in [3], in experiment [5], in experiment [6] and in experiment [7] was “inactive” each time.

Consider `O=C1c2ccccc2C(Cc2ccncc2)(Cc2ccncc2)c2ccccc21`, for which the figures for the Potency in experiment [1], in [2] and in experiment [10] were greater than 46 µM, greater than 46 µM and 0.501 µM (active), respectively. The Potency entry in experiment [3], in experiment [4], in experiment [5], in [6] and in experiment [7] was “inactive” throughout.

In the case of `COc1cccc(NC(=O)/C=C\c2ccc(Cl)cc2)c1`, the Potency in [8] is 1 µM (active); in experiment [1], greater than 46 µM; in experiment [2] it was greater than 46 µM; in experiment [11], 10 µM (active); in experiment [10], 12.6 µM (active). Moreover, the Potency result in [9], in [4], in [12] and in experiment [7] was “inactive” in each case.

As for `Cc1ccc(S(=O)(=O)NCc2ccccc2)cc1`, the Potency in experiment [8] is 0.501 µM (active); in experiment [1] it was greater than 46 µM; in [2], greater than 46 µM. The Potency entry in experiment [9], in experiment [4], in experiment [6] and in [7] was “inactive” throughout.

In the case of `CCOC(=O)c1c(C)[nH]c2ccc3c(c12)CN1CCc2cc(OC)ccc2[C@@H]1O3`, the Potency was 0.158 µM (active) in experiment [8], greater than 46 µM in [1] and greater than 46 µM in experiment [2]. Besides, the Potency result in experiment [4], in experiment [13], in experiment [5], in experiment [6] and in [7] was “inactive” throughout.

The values above are taken from PubChem BioAssay (NCATS).
